Results taken from PubChem BioAssay AID602449 (Sanford-Burnham Center for Chemical Genomics, 2012).
About 5,000 (1.4%) of roughly 360,000 compounds were called active. The list comes from a sample in which actives are over-represented; it also holds similar structures and randomly drawn compounds. Values without a mark were called inactive.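 How the source made its calls: active means inhibition of 50% or more, scaled per plate between neutral and stimulator controls; inactive means the rest.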

assay: mitochondrial permeability transition pore inhibitors, primary screen, biochemical, isolated mouse mitochondria, absorbance (AID 602449); conditions: Ca2+ swelling absorbance, 30 min, at 10 µM, stronger effect = higher value;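 further: 0% = DMSO wells given calcium and 100% = 1 mM EGTA wells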

SMILES	inhibition
CC(C)NS(=O)(=O)c1ccc(NC(=O)c2cccnc2)cc1	-1.5%
O=C1CSC(=S)N1c1ccc(Cl)c(Cl)c1	2.2%
COc1cccc(N(Cc2nnc3n2CCCCC3)C(=O)Nc2ccccc2F)c1	0.7%
O=C(CCC(=O)N1CCCC1)Nc1ccc([N+](=O)[O-])cc1	-1.4%
O=C(NCc1ccc2c(c1)OCO2)C12CC3CC(CC(C3)C1)C2	3.7%
Cc1c(NC(=O)c2coc(=O)c(Br)c2)c(=O)n(-c2ccccc2)n1C	0.9%
CC1=C(C(=O)N2CCOCC2)CC(CC(=O)NCc2cccc3ccccc23)C(=O)N1CCC1=CCCCC1 (stereo unspecified)	-2.5%
COc1cccc(C(O)c2nc3ccccc3n2C)c1 (stereo unspecified)	-0.2%
O=C(Cc1ccsc1)N1CCN(S(=O)(=O)c2cc(C(F)(F)F)cc(C(F)(F)F)c2)CC1	53.1% (active)
O=C(NCc1ccc(F)cc1)C(c1ccccc1)N(C(=O)c1csnn1)C1CC1 (stereo unspecified)	4.8%
O=C(Nc1ccc(C2CC2(Cl)Cl)cc1)c1cccc([N+](=O)[O-])c1 (stereo unspecified)	77.1% (active)
c1ccc2c(CSCc3nc4ccccc4[nH]3)cccc2c1	74.4% (active)
CC1C/C(=N/NC(=O)c2cccs2)CC(C)(C)C1 (stereo unspecified)	-1%
Cc1ccc(C(=O)Nc2nnc(C3=COCCO3)o2)cc1C	-0.8%
O=S(=O)(Cc1cc(Cl)nc(-c2cccnc2)n1)c1ccccc1	0.8%
Cc1ccc(OS(=O)Nc2cccc3nccnc23)cc1 (stereo unspecified)	-0.1%
CCCCCOC(=O)NCCOC(=O)Nc1ccc(C(=O)OCC)cc1	62.1% (active)
Cc1nn(C)cc1CNC(=O)Nc1ccc(Cl)cc1	92.2% (active)
CC(NC(=S)Nc1ccccc1)C1COc2ccccc2O1 (stereo unspecified)	83.4% (active)
O=C(Oc1ccccc1Cl)c1ccc(N2CCOCC2)c([N+](=O)[O-])c1	9.1%
Cc1ccccc1C(=O)NC(=S)Nc1ccc(N2CCN(C(=O)c3ccccc3)CC2)cc1	57.1% (active)
CCO[C@H]1OC(C(=O)O)=C[C@@H](C2CCCCC2)[C@@H]1CCCO	-1.5%
O=C(CSc1nc2ccc([N+](=O)[O-])cc2[nH]1)c1ccc(Cl)cc1	104% (active)

SMILES	inhibition
CC(C)c1ccc(NC(=O)NC2CCCCC2)cc1	0.2%
CC(=O)OC(COc1ccc(F)cc1)Cn1cnc2ccccc21 (stereo unspecified)	0.4%
CC1(c2ccc3ccccc3c2)NC(=O)N(CC(N)=O)C1=O (stereo unspecified)	1%
CCc1nc2c(=O)[nH]cnc2o1	-1.8%
CC(=O)Nc1ccc(C(=O)CSc2nc3ccc(C)cc3[nH]2)cc1	-1.5%
COc1ccc(CCN=C2SCC(=O)N2C)cc1OC	-1.1%
CCCCN1C(N)=NC[C@@H]1Cc1ccccc1	-0.6%
Cc1ccc(CNC(=O)[C@@H](NC(=O)Cc2ccccc2)C(C)C)cc1	0.5%
CC(=O)N1CCC(N(C(=O)Nc2ccc(Cl)cc2)C(C)C)CC1	2.8%
CCCCN(C)C(=O)C1CCN(Cc2ccccn2)CC1	-1%
O=C(NCCCN1CCOCC1)c1cc(-c2cccc(O)c2)on1	-0.1%
CCC1C=C(c2ccccc2)C=CN=C1N(CC)CC (stereo unspecified)	-0.1%
COCc1nnc(NC(=O)CS(=O)(=O)Cc2ccccc2)s1	0.4%
O=C(Nc1ccc2c(c1)OCCO2)C1CCCC1	-1.6%
CN1CCC[C@@H]1CCO[C@](C)(c1ccccc1)c1ccc(Cl)cc1	78% (active)
Cc1ccc(NC(=O)C(=O)NCC2CCN(C(=O)c3cccc([N+](=O)[O-])c3)CC2)cc1	-2.2%
COc1cnc(SCc2ccc(Cl)c(Cl)c2)nc1Cl	0.4%
CCOC(=O)Nc1ccc2c(c1)N(C(=O)CCCl)c1ccccc1[S@]2=O	-1.2%
Cc1ccc(-c2nc(C)sc2CC(=O)OCC(=O)Nc2c(F)cccc2F)cc1	0.8%
O=C(Nc1ccc(Cl)cc1)c1csc([C@@H]2O[C@H](CO)[C@H](O)[C@H](O)[C@H]2O)n1	-4.4%
C=CCNC(=O)CCCOc1cccc(C)c1	1.5%
COC(=O)c1nc(NC(=O)c2ccc(F)cc2)n[nH]1	11.4%
O=C(Nc1ccc(Cl)cc1)Nc1ccc(Oc2cccnc2)nc1	82.5% (active)

SMILES	inhibition
O=C(/C(=C/c1cccc(Cl)c1)c1nc2ccccc2[nH]1)c1ccccc1	84.4% (active)
COCC(C)n1c(C)cc(C(=O)CSc2cc(C)c3ccccc3n2)c1C (stereo unspecified)	3.2%
COC(=O)Nc1ncc(CN2C(=O)c3ccccc3C2=O)s1	-1.2%
O=C(Nc1cccc(Cl)c1)Nc1ccccc1NS(=O)(=O)c1cccs1	87.7% (active)
O=C1c2ccccc2C(=O)C1C(=O)C1CC1	-0.9%
CCCC1OC23CCCCC2C(C#N)(C#N)C1(C#N)C(=N)O3 (stereo unspecified)	0.5%
COc1ccc(C(O)c2nc(-c3ccc4c(c3)OCO4)cs2)cc1 (stereo unspecified)	2.5%
CCc1cccc(NC(=O)COC(=O)c2cc(=O)c3ccccc3o2)c1	0.9%
Cc1ccc(C(=O)NCC(=O)O)s1	-1.7%
O=C(CCl)Nc1ccc(Sc2ccc(NC(=O)CCl)cc2)cc1	6%
Brc1ccc(CSc2ccc(-c3ccco3)nn2)cc1	57.6% (active)
CC1=C(C(=O)NC2CC(C)(C)Cc3c2cnn3-c2ccc(C)cc2)OCCO1 (stereo unspecified)	-0.2%
Cc1cc(C)n2nc(C(=O)OCC(=O)N(CCC#N)c3ccc(F)cc3)nc2n1	-0.4%
CC1(C)CC(=O)c2sc(N)nc2C1	83.2% (active)
CCCNC(=O)C1(C)CCN1C(=O)C1(c2ccccc2)CC1 (stereo unspecified)	-0.6%
Brc1ccc(Nc2c3c(nc4ncnn24)CCC3)cc1	-4.1%
CCN(c1ccccc1)S(=O)(=O)c1ccc(NC(=O)C(C)(C)C)cc1	-1.2%
Cc1cc(NC(=O)OC(C)C)ccc1-c1ccc(NC(=O)OC(C)C)cc1C	0.8%
CC(Oc1ccc(-c2ccccc2)c(F)c1)c1ccn(S(=O)(=O)c2cccc3ccccc23)n1 (stereo unspecified)	1%
CCc1cc2c(NC(Cc3ccccc3)C(=O)O)ncnc2s1 (stereo unspecified)	1.6%
O=C(CN1CCC(NC(=O)Nc2ccccc2)CC1)Nc1cccc([N+](=O)[O-])c1	-0.8%
CCOC(=O)C1CCN(C(=O)CSc2cc(=O)n(C)c3ccccc23)CC1	0.5%
COCCSc1nnc(NC(=O)c2cc(OC)c(OC)cc2[N+](=O)[O-])s1	-2.4%

SMILES	inhibition
COc1ccc(NS(=O)(=O)c2ccc(NC(=S)NC(=O)CC(C)C)cc2)cc1	0.5%
CCC(c1nnc(SCC(=O)NNC(=O)c2ccccc2)n1Cc1ccccc1)N(C)C (stereo unspecified)	1.2%
O=C(CN(C(=O)CCC(=O)Nc1nccs1)c1ccc(F)cc1)NCc1ccc2c(c1)OCO2	-0.8%
Cc1ccc(S(=O)(=O)N(CC(=O)Nc2cccc([N+](=O)[O-])c2)Cc2ccc(Cl)cc2)cc1	80.3% (active)
CC1=C(C(=O)N(C)C)CC(CC(=O)NCCc2ccccn2)C(=O)N1CCC1=CCCCC1 (stereo unspecified)	-0.3%
COc1ccc(NS(=O)(=O)c2cc(NC(=O)C3CCCCC3)ccc2N2CCOCC2)cc1	-0.4%
COCCCNC(=O)CN1C(=O)CSc2ccc(S(=O)(=O)N3CCOCC3)cc21	2.1%
O=C(CNC(=O)c1ccccc1Br)NNC(=O)c1cccs1	-3.3%
COc1cc(NC(=O)Nc2ccc(C)cc2)cc([N+](=O)[O-])c1	104% (active)
C/C(=N/NC(=S)Nc1ccccc1)c1ccc2c(c1)OCO2	-0.4%
C/C(CC(=O)Nc1cccc(C(F)(F)F)c1)=N\NC(=O)C(=O)NCC(C)C	-0.9%
O=C1CCCN1CCCNC(=S)Nc1ccc(F)c(Cl)c1	96.1% (active)
COc1cccc(NC(=O)c2ccccc2N(Cc2ccccc2)S(C)(=O)=O)c1	0%
COc1ccc(C(C)C)cc1S(=O)(=O)Nc1ncn[nH]1	-0.4%
Cn1c(=O)c(C(=O)Nc2ncccn2)c(O)c2ccccc21	-1.3%
Cc1c(C(=O)O)nnn1-c1nonc1N	-1.7%
CCCCNC(=O)CSc1nc2ccc(NC(=O)CSc3nnc(COc4ccccc4C)n3C)cc2s1	4.8%
CCc1cc(=O)oc2cc(C)cc(OC(C)C(=O)O)c12 (stereo unspecified)	1.3%
O=C(c1ccc(F)cc1)c1c[nH]c(C(=O)NCc2cccnc2)c1	0.8%
COCCNC(=O)Nc1ccc2nc(-c3ccco3)c(-c3ccco3)nc2c1	0.5%
CCCCCCc1cc2cc(-c3nnc(-c4ccccc4)o3)c(=O)oc2cc1O	96.2% (active)
O=C(NNC(=O)c1ccc(-n2cncn2)c([N+](=O)[O-])c1)c1ccccc1	-2.8%
